# This is a sample that favours compounds with a hit; in the whole collection about 1.5% have one here.
# HDAC3 inh: blocks human histone deacetylase 3; inhibition, % at 8.3 µM; O15379; 0.15% of 320,000 active; AID 2718; recombinant HDAC3, fluorogenic peptide/trypsin coupled, fluorescence; in the data active = inhibition above about 26%, passing the limit was not always enough; inconclusive = no clear call, values can overlap the other calls
# Target sequence (O15379 whole entry, looked up): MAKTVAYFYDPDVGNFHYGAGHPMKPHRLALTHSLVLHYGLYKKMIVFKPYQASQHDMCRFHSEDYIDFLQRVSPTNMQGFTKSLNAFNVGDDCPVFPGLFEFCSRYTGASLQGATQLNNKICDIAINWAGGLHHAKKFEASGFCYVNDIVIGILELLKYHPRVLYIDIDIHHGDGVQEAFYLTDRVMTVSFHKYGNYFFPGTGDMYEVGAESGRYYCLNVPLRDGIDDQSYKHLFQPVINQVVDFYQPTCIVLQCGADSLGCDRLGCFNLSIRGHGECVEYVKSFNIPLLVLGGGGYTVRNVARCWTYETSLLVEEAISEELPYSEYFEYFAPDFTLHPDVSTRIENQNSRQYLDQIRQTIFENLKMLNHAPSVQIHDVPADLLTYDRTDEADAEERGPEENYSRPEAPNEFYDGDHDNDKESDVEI
# NLRP3 yeast inh: blocks the NALP3 inflammasome reconstituted in yeast; Yeast reconstituted NLRP3/ASC/caspase-1, beta-gal luminescence, 24 h; AID 2825; inhibition, % at 10 µM; 0.39% of 330,000 active;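 active = inhibition of 50% or more; inactive = inhibition below 50%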
# GASC-1 inh: human JMJD2C demethylase inhibition; Q9H3R0; GST-JMJD2C(1-420) H3K9me3 demethylation, DELFIA europium; inhibition, % at 2.35 µM; 0.069% of 330,000 active;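 active = more than half of a compound's replicate wells show inhibition beyond 50%, single wells judged on their own value; inconclusive = some, but no more than half, of replicates pass 50% inhibition; inactive = no replicate passes 50% inhibition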;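 also: signal counts dimethyl H3K9 product captured on neutravidin plate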
# PolyA inh: blocks polyadenylation in yeast reporter cells. S. cerevisiae SKY197-pL101 polyadenylation reporter, beta-gal luminescence; efflux-impaired pdr1/pdr3 knockout yeast; score 100 = 6 SD above DMSO. activity score, % at 12 µM. 0.02% of 300,000 active;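 active = lowest replicate activity score at least 50, where 100 means six control SD above control mean; inconclusive = lowest score under 50 but half or more replicates reach 50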;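 also: yeast exposed to compound for 9 h at 30 °C; higher score means more reporter readthrough which indicates perturbed polyadenylation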
# Efflux pump inh: blocks antifungal efflux pumps in multiplex yeast assay; S. cerevisiae Candida pump triplex, Nile Red efflux; 0.44% of 330,000 active; inhibition, % at 10 µM;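 active = plate passing quality check with inhibition over a set limit, or well fluorescence over plate mean plus 4 SD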;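 also: Nile Red retained in pooled yeast measured as flow cytometry median fluorescence; higher means more Nile Red kept so more efflux inhibition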
# NALP1 inh: NALP1 inhibition; S. cerevisiae NALP1/ASC/caspase-1 growth, X-gal OD620, 72 h; inhibition, % at 10 µM; 0.61% of 280,000 active; in the data active = inhibition mostly above about 24%, no sharp cut-off; inactive = mostly below about 32%
# A number is an active result; - = inactive; ? = inconclusive; . = no result given.
SMILES,HDAC3 inh,NLRP3 yeast inh,GASC-1 inh,PolyA inh,Efflux pump inh,NALP1 inh
CCCCCN1CC(=O)N2C(C)c3[nH]c4ccccc4c3C[C@H]2C1=O (some centres undefined),-,-,-,-,-,-
O=C(NC1CC1)c1ccc2c(c1)S(=O)(=O)c1cc(Cl)ccc1C2=O,-,-,-,.,-,.
O=C(NCCN1CCCC1)c1ccc(Cl)cc1,-,-,-,-,-,-
O=C(N/N=C/c1ccc(OCc2ccccc2)cc1)c1ccncc1,-,-,-,-,-,-
COc1ccccc1Nc1cc(C)nc(Nc2ccccc2OC)n1,.,-,.,.,.,.
Cc1noc(C)c1NC(=O)N(C)C[C@H]1Oc2ccc(NC(=O)Cn3cnnn3)cc2C(=O)N([C@H](C)CO)C[C@@H]1C,-,-,66,.,-,.
CC(C)Cn1c(N)c(C(=O)COC(=O)c2cc(S(=O)(=O)N3CCOCC3)ccc2Br)c(=O)n(C)c1=O,34,-,-,.,-,.
Cc1ccc(Nc2c(-c3ccc(C)o3)nc3ncccn23)cc1,-,-,-,57,-,-
Cc1nc2ccc(C(=O)NCc3ccc4c(c3)OCO4)cc2s1,-,-,-,112,-,-
COCCCN(CCCN)Cc1ccco1,-,-,-,-,-,71
O=C(N/N=C/c1cc(Br)ccc1O)c1ccccc1Cl,-,-,-,-,-,59
CC(=O)c1c(C)[nH]c(C(=O)N2CCN(c3ncccn3)CC2)c1C,-,-,-,-,-,38
O=C(O)c1cc(O)c2c(c1)[C@@H]([C@H]1c3cc(C(=O)O)cc(O)c3C(=O)c3c(O[C@@H]4O[C@H](CO)[C@@H](O)[C@H](O)[C@H]4O)cccc31)c1cccc(O[C@@H]3O[C@H](CO)[C@@H](O)[C@H](O)[C@H]3O)c1C2=O,-,-,91,.,-,.
CC[n+]1c(/C=C/N(C)c2ccccc2)n(-c2ccccc2)c2ccc(-c3nc4ccccc4s3)cc21,-,-,-,-,-,46
COc1ccc(OCC(N)=O)cc1,-,-,-,-,-,39
Cc1ccc2c(nc3s/c(=C/c4cccs4)c(=O)n32)c1C,.,.,.,.,.,-
COc1ccc(CNC(=O)CN2CCN(C(c3ccccc3)c3ccccc3)CC2)cc1,-,-,-,-,-,37
CC(C)n1c(=O)[nH][nH]c1=S,?,-,-,-,-,-
CCC1CCCCN1C(=O)CCS(=O)(=O)c1ccccc1 (centres undefined),-,-,-,-,-,-
COc1ccc(OCCOC(=O)CN2C(=O)NC3(CCCC3)C2=O)cc1,-,-,-,-,-,.
COc1ccc([N+](=O)[O-])cc1N(CC(O)CN1CCCCC1)S(=O)(=O)c1ccccc1 (centres undefined),-,-,-,.,-,25
Cc1ccc(S(=O)(=O)N2CCC(C(=O)NC3CC(C)(C)NC(C)(C)C3)CC2)cc1,-,-,-,-,-,-
CCN(Cc1ccccc1)C1CCN(Cc2ccc(SC)cc2)CC1,-,-,-,-,-,28
CC(=O)N/C(=C\c1ccccc1)C(=O)OCc1ccc(C)cc1,-,-,-,-,-,-
Cc1ccn2cc(-c3ccc(NC(=O)c4ccco4)cc3)nc2c1,-,-,-,-,-,46
SMILES,HDAC3 inh,NLRP3 yeast inh,GASC-1 inh,PolyA inh,Efflux pump inh,NALP1 inh
CN(C)c1ccc(N=Cc2nc(-c3ccccc3)oc2OC(=O)c2ccccc2)cc1,-,-,77,-,-,-
O=C(NCc1cccc(Cl)c1)C1CCCO1 (centres undefined),-,-,-,-,-,32
O=S(=O)(c1ccc(Br)cc1)N1CCCN(Cc2ccccc2F)CC1,-,-,-,-,6.8,-
COC(=O)c1ccc(N2C(=O)CC(N(C)Cc3ccccc3)C2=O)cc1 (centres undefined),-,-,-,-,-,-
Cc1ccc(S(=O)(=O)CCSc2n[nH]c(=O)n2-c2ccccc2)cc1,-,-,-,-,-,-
COc1ccc2no[n+]([O-])c2c1,-,-,?,73,-,-
O=C(CCNC(=O)C1CCN(S(=O)(=O)c2ccc(F)cc2)CC1)Nc1ccccc1,-,-,-,-,-,-
Cc1ccc(-n2nc3c(=O)n(CCCC(=O)NCc4ccccc4C)nc(C)c3c2C)cc1,-,-,-,-,-,-
Cc1cc(OC(=O)c2ccccc2)n(CCC#N)n1,87,-,-,-,-,-
CSc1ccc(CN2CCC(CO)(Cc3ccc(Cl)cc3)CC2)cc1,-,-,-,-,-,28
COc1ccccc1CNC(=O)c1cc2ccccc2oc1=O,-,-,-,-,-,28
COC(=O)C1=NNC2(c3ccc(Cl)cc3)C(=O)N(c3ccccc3)C(=O)C12 (centres undefined),34,-,-,-,-,-
CCn1cc([N+](=O)[O-])c(C(=O)Nc2ccn(C34CC5CC(CC(C5)C3)C4)n2)n1,-,-,-,-,-,-
Cc1ccc(-c2nc3ncccn3c2Nc2ccc3c(c2)OCO3)o1,-,-,-,-,-,-
Cc1cccc(Nc2cc(C)c3c(O)cccc3n2)c1C,-,-,-,-,-,60
O=C(COc1ccc(Cl)cc1Cl)NN1C(=O)C2C3C=CC([C@@H]2C1=O)C31CC1 (some centres undefined),-,-,-,-,-,.
CCNC(=O)Oc1ccc[nH]c1=O,-,-,-,-,-,37
C[C@H](CO)N1C[C@H](C)[C@@H](CN(C)C(=O)Nc2ccc3c(c2)OCO3)Oc2ccc(NC(=O)Cn3cnnn3)cc2C1=O,-,-,68,.,-,.
Cc1c(NC(=O)N(C)c2ccccc2)c(=O)n(-c2ccccc2)n1C,-,-,-,-,-,-
O=C(CN1C(=O)NC2(CCCC2)C1=O)NCc1ccc(Cl)cc1,-,-,-,.,-,.
CCC(C)NC(=O)CN(C1CCCCC1)S(=O)(=O)c1ccc(F)cc1 (centres undefined),-,-,-,-,-,-
COc1ccc(OCC(=O)Nc2ccc(C(=O)Nc3ccccc3C(=O)O)cc2)cc1,-,-,-,-,-,-
O=C(NCc1ccccc1)C(c1ccncc1)N(C(=O)c1csnn1)c1cccc(F)c1 (centres undefined),-,-,-,-,-,-
O=C1C(Cc2ccc(Br)cc2)SC(=Nc2ccccc2)N1c1ccccc1 (centres undefined),-,-,-,-,-,-
CCOC(=O)c1cnc2c(N=Nc3cccc(Cl)c3)c(N)nn2c1N,.,.,.,.,.,84
SMILES,HDAC3 inh,NLRP3 yeast inh,GASC-1 inh,PolyA inh,Efflux pump inh,NALP1 inh
COc1cccc(C2=NC(C)(C)NC(c3ccccc3O)C2)c1 (centres undefined),-,-,-,-,-,16
CC(Oc1ccc(Cl)cc1Cl)C(=O)NCCCN1CCOCC1 (centres undefined),-,-,-,-,-,41
O=C(c1cc2ccccn2n1)N1CCN(Cc2ccccc2)CC1,-,-,-,-,-,34
CSc1nc2cc3c(cc2n1C(=O)c1ccc(C)cc1)OCCO3,-,-,-,-,-,-
C=CC[C@@H]1C=C(C)C[C@H](C)C[C@H](OC)[C@H]2O[C@@](O)(C(=O)C(=O)N3CCCC[C@H]3C(=O)O[C@H](/C(C)=C/[C@@H]3CC[C@@H](O)[C@H](OC)C3)[C@H](C)[C@@H](O)CC1=O)[C@H](C)C[C@@H]2OC,?,-,-,-,1.1,.
CCOc1ccccc1N1CCN(S(=O)(=O)c2ccc(F)c(F)c2)CC1,-,-,-,-,-,40

# Assay outcomes as filed in PubChem BioAssay.
